The values below come from PubChem BioAssay AID686978 (National Center for Advancing Translational Sciences (NCATS), 2013).

Out of some 420,000 compounds screened, about 64,000 (15%) were called active. About 27% were inconclusive and are not listed. Calls follow the shape of the dose curve; as a rule, active = well fitted inhibition curve with a large enough effect; inconclusive = small, poorly fitted or top-dose-only effect; inactive = flat fitted curve, though single readings scatter. A selection follows. Entries that show only a call come without a potency.
Potency is read from the fitted curve at half-maximal effect.

The nature of this assay: qHTS for Inhibitors of human tyrosyl-DNA phosphodiesterase 1 (TDP1): qHTS in cells in absence of CPT. Also: nearly all actives have a fitted effect of over 55% in size. The settings on record: DT40 Tdp1-/- hTDP1 cells, no CPT, ATP luminescence, 48 h; activity change, negative = growth inhibition: at 46.2 µM (top of the series). A digest of the protocol:
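Camptothecin absent (DMSO only). Human TDP1-complemented DT40 knockout cells, 400 cells/well, 37 °C for minimum 48 hr; ATP measured via CellTiter-Glo, 30 min dark incubation, luminescence.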
On the technique in general: In qHTS, concentration-response curves come from the screen itself.
As to `CCC1([N+](=O)[O-])COC(c2ccc(C)cc2)OC1` (centres undefined), the Potency result was “inactive”. With `Cc1ccc(O)c(/C=N/NC(=O)COc2ccc3c(C)cc(=O)oc3c2)c1` the figure was 16.4 µM (active); with `COc1ccc(S(=O)(=O)N2CCOCC2)cc1NC(=O)COc1ccccc1`, “inactive”. With `COc1ccc(S(=O)(=O)NC(=O)C2(C)CCN2C(=O)c2ccccc2CCc2ccccc2)cc1` (centres undefined) the entry was “inactive”; with `Cc1cc(C)c(C#N)c(SCC(=O)N(CC(C)C)C2CCS(=O)(=O)C2)n1` (centres undefined), “inactive”; with `O=C(N/N=C/c1ccco1)c1ccc(NC(=O)C2CC2)cc1`, “inactive”.

On to `O=C(Nc1nnc(CCN2CCCCC2)s1)c1cccc(Cl)c1`, for which the Potency result was “inactive”. With `CC(C)N1C(=O)c2ccccc2NC(=O)C1C(=O)NCc1cccs1` (centres undefined) the entry was “inactive”; with `O=C(O)CC1S/C(=N\N=C/c2ccccc2O)N(c2ccc(O)cc2)C1=O` (centres undefined), “inactive”. For the compound `CCc1ccc(NC(=O)CN2C(=O)CSC2=O)cc1`, the Potency result was “inactive”. With `CCCC(=O)N1c2ccc(-c3csc(N)n3)cc2CC1C` (centres undefined) the entry was “inactive”; with `O=C(c1cc2ccccc2o1)N1CCN(Cc2ccccc2)CC1`, “inactive”; with `Cc1cc(NC(=O)CN2C(=O)NC(CCc3ccccc3)C2=O)no1` (centres undefined), “inactive”. As for `O=C(N/N=C/c1cccc(OCc2ccccc2)c1)c1ccc(Br)o1`, the Potency entry is “inactive”. With `COc1ccccc1NC(=O)C1=C(C)Nc2nc3ccccc3n2C1c1cccs1` (centres undefined) the figure was 3.26 µM (active); with `NS(=O)(=O)c1ccccc1NC(=O)c1c(O)c2ccccc2[nH]c1=O`, “inactive”; with `COc1ccccc1Oc1ccc(N2CC(C(=O)OCC(=O)c3ccc(F)cc3)CC2=O)cc1` (centres undefined), “inactive”. With `CCC(C(=O)NCCC(C)C)N(Cc1ccccc1Cl)C(=O)c1snc(C(N)=O)c1N` (centres undefined) the entry was “inactive”; with `COc1ccccc1C1/C(=C(/O)c2ccc(C)cc2)C(=O)C(=O)N1Cc1ccco1` (centres undefined), “inactive”. With `CCCCC(CCC(=O)Nc1ccc(C(=O)OCC)cc1)C(=O)O` (centres undefined) the entry was “inactive”.

In the case of `CCCCSc1[nH]c(=O)c(C(=O)OCC)cc1C#N`, the Potency result is “inactive”. In the case of `CCC(=O)Nc1ccc(-c2ccc(N3CCCCC3)nn2)cc1`, the Potency entry was “inactive”. With `CCCCNC(=O)CCn1c(=O)c2ccccc2n(Cc2cc(C)ccc2C)c1=O` the entry was “inactive”; with `Cc1ccc(S(=O)(=O)c2ccc(Cl)cc2)cc1S(=O)(=O)NC(C(=O)O)C(C)C` (centres undefined), “inactive”; with `CC1=C(C(=O)Nc2ccc(Cl)cc2)C(c2ccco2)NC(=O)N1` (centres undefined), “inactive”. With `Cc1cccc(N2CCN(C(=O)c3ccc4c(c3)CCN4S(=O)(=O)c3ccccc3)CC2)c1C` the figure was 6.51 µM (active); with `Cc1cc(Nc2ccc(C(=O)N3CCCCC3)cc2)c2cccc(C)c2n1`, “inactive”. With `CCNC(=O)CCc1nc(-c2ccc(C)cc2)no1` the entry was “inactive”; with `N#Cc1cccc(Nc2c3c(nc4ccccc24)CCCC3)c1`, 25.9 µM (active).

As for `COC(=O)c1ccc(CNC(=O)C2CCC(=O)N(Cc3cccc(F)c3)C2)cc1` (centres undefined), the Potency entry is “inactive”. With `Cn1c(=O)cc(SCC(=O)N2CCN(C(=O)c3ccco3)CC2)c2ccccc21` the entry was “inactive”; with `COC(=O)CNc1nc(Cl)nc(N2CCC(C)CC2)n1`, “inactive”. With `CC1=C/C(=N\OS(=O)(=O)c2ccccc2)C=CC1=O`, the Potency was 1 µM (active). With `CCCN1CCN(CCCNC(=O)Cn2nc(CC)n3c(cc4occc43)c2=O)CC1` the entry was “inactive”; with `CCN(CC(=O)Nc1cc(Cl)ccc1C)C(=O)Cn1c(=O)cnc2ccccc21`, “inactive”; with `CC(C)(O)CCC(O)[C@@](C)(O)C1CC[C@]2(O)C3=CC(=O)C4CC(O)C(O)C[C@]4(C)C3CC[C@]12C` (some centres undefined), “inactive”. With `COc1ccc(CCNc2ncnc3nc[nH]c23)cc1OC` the figure was 11.6 µM (active); with `CN(C)CC/C=C1\c2ccccc2CSc2ccccc21`, “inactive”. Turning to `COc1cc(/C=C(\C#N)c2nc3ccccc3[nH]2)ccc1O`, the Potency was 23.1 µM (active). With `CCOC(=O)N1CCC(NC(=O)C(NS(=O)(=O)c2ccc3c(c2)CCN3C(=O)CC)C(C)C)CC1` (centres undefined) the entry was “inactive”; with `O=C(Nc1ccccc1-c1ccccc1)c1ccccc1[N+](=O)[O-]`, “inactive”. With `CCCN(c1ccc(C)cc1)c1nc(=O)c2cccnc2s1` the figure was 18.4 µM (active); with `O=C(COc1ccccc1F)NC1CC1`, “inactive”. With `C=C1C(=O)OC2C1CCC(C)=CCCC1(C)OC21` (centres undefined) the figure was 3.26 µM (active); with `Nn1c(SCC(=O)NC2CCCC2)nnc1-c1ccccc1F`, “inactive”.

In the case of `O=C(c1ccc(CS(=O)Cc2ccccc2Cl)o1)N1CCN(c2ccccc2)CC1` (centres undefined), the Potency is 20.6 µM (active). With `CC(=O)N1C(=O)/C(=C2\SC(=S)N(NC(=O)c3ccc(O)cc3)C2=O)c2ccccc21` the entry was “inactive”; with `O=C(Nc1nc2c(F)cc(F)cc2s1)C1COc2ccccc2O1` (centres undefined), “inactive”. With `CCOc1cccc(CC(=O)N2CCc3c([nH]c4ccccc34)C2c2ccc(F)cc2)c1OCC` (centres undefined) the figure was 25.9 µM (active); with `Cc1ccccc1Cn1c(=O)[nH]c2ccccc21`, “inactive”. With `COc1ccc(Cc2nnc(SCC(=O)Nc3ccc(C)c(C)c3)o2)cc1OC` the entry was “inactive”; with `Cc1ccc(N2C(=O)C3C4C=CC(CC4)C3C2=O)cc1Cl` (centres undefined), “inactive”.

On to `Cc1nc2nc(C)c(NS(=O)(=O)c3ccc(C(C)(C)C)cc3)c(=O)n2[nH]1`, for which the Potency entry is “inactive”. For the compound `NC(=O)c1ccc(-c2csnn2)cc1`, the Potency result is “inactive”. With `Cc1[nH]n(-c2ccccc2)c(=O)c1/C=N/NC(=O)c1ccoc1C` the figure was 1.84 µM (active); with `Cc1cccc(NC(=O)CSc2nc3c(oc4ccccc43)c(=O)n2-c2ccc(F)cc2)c1`, “inactive”; with `Cc1nc2ccc(C(=O)O)cc2[nH]1`, “inactive”. With `C/C(CC(C)C)=N\Oc1nc(C)cc(C)n1` the entry was “inactive”. With `CCOC(=O)C1=C(C)Nc2nc3ccccc3n2C1c1cccs1` (centres undefined) the entry was “inactive”. As for `CNN/C(N=Cc1ccc([N+](=O)[O-])s1)=N\S(=O)(=O)c1cc(C)c(Cl)cc1SCc1ccccc1`, the Potency was 1.3 µM (active). With `Cc1cc(C(=O)N2CCN(c3ccccn3)CC2)c(C)o1` the figure was 12.6 µM (active). With `C=CCN1C(=O)c2ccc(C(=O)N3CCC(C(=O)OCC)CC3)cc2C1=O` the entry was “inactive”.

Consider `CCN(C[C@H]1N[C@@](CC)(C(=O)OC)[C@H]2C(=O)N(C)C(=O)[C@@H]12)C(=O)Nc1ccc(F)cc1`, for which the Potency result was “inactive”. With `O=C1C2C3C=CC(C4CC34)C2C(=O)N1/N=C/c1ccc(-c2ccccc2[N+](=O)[O-])o1` (centres undefined) the figure was 18.4 µM (active). Turning to `COc1cc(C2C(C#N)=C(C)NC3=C2C(=O)CC(C)(C)C3)ccc1O` (centres undefined), the Potency entry was “inactive”. With `O=C(COc1ccccc1F)Nc1ccc(C(=O)OCc2cc(=O)n3nc(C4CC4)sc3n2)cc1` the entry was “inactive”. With `C=CCOc1c(CNn2cn[nH]c2=S)cccc1OC` the entry was “inactive”; with `CCOC(=O)C1CCN(C(=O)Cn2nc(C)c3c(C)n(-c4ccccc4)nc3c2=O)CC1`, “inactive”. With `O=C1c2ccccc2C(=O)N1Cc1cc(-c2ccccc2Cl)no1` the entry was “inactive”.

In the case of `COc1ccc(CNC2CCCCC2)cc1`, the Potency result was “inactive”. On to `COc1ccc(C(=O)N/N=C(\C)CC(=O)Nc2ccc(Cl)cn2)cc1`, for which the Potency entry was “inactive”. With `Cc1ccc(NC(=S)N2CCN(c3ncccn3)CC2)cc1C` the entry was “inactive”; with `Cc1ccc(CSc2nnc(-c3cnccn3)n2C)cc1`, “inactive”. With `O=c1ccc2cc(S(=O)(=O)Nc3ccccc3F)ccc2o1` the entry was “inactive”; with `COc1ccc(CCN2C(=O)c3oc4cc(C)cc(C)c4c(=O)c3C2c2ccccc2F)cc1OC` (centres undefined), 2.91 µM (active); with `Cc1cc(C)c(C#N)c(SCS(=O)c2ccc(C(C)(C)C)cc2)n1` (centres undefined), “inactive”. Turning to `COc1cc(OC)cc(C(=O)Nc2nnc(SCC(=O)NCC3CCCO3)s2)c1` (centres undefined), the Potency result was “inactive”. With `CC(=O)c1c(C)n(S(=O)(=O)c2ccc(Cl)cc2)c2ccc(NS(=O)(=O)c3ccc(Cl)cc3)cc12` the figure was 14.6 µM (active); with `N#Cc1c(-c2ccc(Cl)cc2)c2c([nH]c1=S)CCCC2`, “inactive”; with `O=C(c1ccc2c(c1)N(Cc1ccccc1)C(=O)c1ccccc1S2(=O)=O)N1CCC(Cc2ccccc2)CC1`, 5.8 µM (active). `Cc1cc2[nH]ncc2cc1NC(=S)NC(=O)c1ccccc1`: the Potency was 18.4 µM (active). With `CC(C)Cn1cc(-c2cncc3nccn23)cn1` the entry was “inactive”; with `CC(=O)N(CN1C(=O)C2CC=CCC2C1=O)c1cccc(Cl)c1` (centres undefined), “inactive”; with `CCN(Cc1ccccc1)Cc1c(O)ccc2c(=O)c(-c3ccc(Cl)cc3Cl)coc12`, “inactive”. With `Cc1cccnc1C(NC(=O)C1CCN(Cc2ccc(Cl)c(Cl)c2)CC1)c1ccc(Cl)cc1` (centres undefined) the figure was 4.61 µM (active). With `COc1ccc(C(=O)Nc2ccc(CN3CCOCC3)cc2)cc1` the entry was “inactive”. Take `C#CCOCCOCCOCCNc1nc(N2CCN(C(=O)[C@H](CCCCN)n3cc(CCC(=O)O)nn3)CC2)nc(N2CCN(C(=O)[C@H](CCCCN)n3cc(CC(C)O)nn3)CC2)n1` (some centres undefined): the Potency result is “inactive”.

Take `COc1cc(OC)c(OC)cc1/C=N/Nc1ncnc2c1[nH]c1ccc(C)cc12`: the Potency result is “inactive”. With `O=C1C=C(c2cccc(Cl)c2)C[C@@H](c2ccc(F)cc2)C1` the entry was “inactive”; with `CCOC(=O)c1cc(-c2ccccc2)n(-c2cccc(C(=O)Nc3cc(OC)cc(OC)c3)c2)c1C`, “inactive”. With `COc1ccc(C2CC(c3cccc(OC)c3)=NN2c2ccc(S(N)(=O)=O)cc2)cc1` (centres undefined) the entry was “inactive”; with `CCOc1ccc(OCC)c(Nc2nc3ccccc3n3nnnc23)c1`, “inactive”; with `CC(NC(=O)Nc1ccc2c(c1)OCO2)c1ccncc1` (centres undefined), “inactive”. With `CC1CCCCN1CC(=O)NCc1ccc2c(c1)OCO2` (centres undefined) the entry was “inactive”. For the compound `CC(Sc1nnc(CNC(=O)c2ccccc2F)n1C)C(=O)Nc1nccs1` (centres undefined), the Potency result is “inactive”. With `Cc1cc(C)nc(/N=C2\NC(=O)CC(C(=O)O)N2c2ccc(Cl)cc2Cl)n1` (centres undefined) the entry was “inactive”. With `CCOC(=O)C=Cc1ccc(C(=O)OCC)[nH]1` the figure was 8.2 µM (active); with `COc1ccc(NC(=O)CSc2nc(C)cs2)cc1`, “inactive”. With `Cc1nc(CNS(=O)(=O)c2cccnc2)cs1` the entry was “inactive”; with `N#Cc1c2c(c(-c3ccccc3)[nH]c1=O)CCCC2`, “inactive”.

Take `Cc1ccc(CN2CCC(n3nccc3NC(=O)CCCc3ccccc3)CC2)o1`: the Potency entry is “inactive”. As to `O=C(CCCCCN1C(=O)c2cccc3cccc(c23)C1=O)NCc1ccco1`, the Potency entry is “inactive”.

As for `CCCCC(=O)OC1=CN(Cc2ccccc2)S(=O)(=O)c2ccccc21`, the Potency result was “inactive”. With `C=CCn1c(Cn2nnc3ccccc32)nnc1SCC(=O)N/N=C/c1cc(Br)cc(OC)c1O` the entry was “inactive”. For the compound `CCOc1ccc2nc(NC(=O)c3cc([N+](=O)[O-])ccc3N3CCOCC3)sc2c1`, the Potency is 18.4 µM (active). With `CCOC(=O)CN(C(=O)CN1CCOCC1)c1ccc(Br)cc1` the entry was “inactive”; with `O=C(Cc1ccc(Cl)c(Cl)c1)Nc1ccc(SC(F)F)cc1`, “inactive”. With `COc1ccc(-c2nnc(SCC(=O)Nc3cccnc3Cl)n2C)cc1` the entry was “inactive”; with `O=C(CSc1nc2ccccc2[nH]1)Nc1nc(-c2ccccc2)c(-c2ccccc2)o1`, “inactive”.
